“And” between values parts separate entries of the source, which are not always exact repeats. Equal values may be shown once. About 390 (8.9%) of roughly 4,400 compounds showed an effect of 50% or more. The entries come from a sample that favours strong results as a whole.
Tested on: Trypanosoma brucei
Assay: DNDI: Inhibition of Human African Trypanosomiasis, SBRI 427, in vitro at 2 ug.mL-1
Format: functional

Row | Structure (SMILES) | % inhibition
1 | Brc1ccc(-c2nc(CN3CCCCCC3)co2)cc1 | 72%
2 | CCOc1ccccc1-c1nc(CN(CC)c2cccc3ccccc23)co1 | 4%
3 | COc1ccc(CNCc2coc(-c3cccc(F)c3)n2)cc1OC | 13%
4 | CN(Cc1coc(-c2ccc(Cl)cc2Cl)n1)Cc1ccco1 | 11%
5 | Brc1ccc(-c2nc(CNCc3cccnc3)co2)cc1 | -36%
6 | CC1(C)[C@H]2CC[C@@H](CNCc3coc(-c4cccc5ccccc45)n3)[C@@H]1C2 | 73%
7 | Fc1ccc(-c2nc(CNC3CCc4ccccc43)co2)cc1 (stereo not given) | 28%
8 | Cc1ccc(Oc2cc(/C(=N/O)NCc3cccnc3)ccn2)c(C)c1 | -3%
9 | CCOc1ccccc1-c1nc(CNC(C)c2cccc3ccccc23)co1 (stereo not given) | 5% and 9%
10 | Cc1ccc(Oc2nc(C)ccc2/C(=N/O)N2CCN(C)CC2)cc1 | 19%
11 | C#CC(CC)(CC)NCc1coc(-c2cccs2)n1 | -2%
12 | COc1cc(C)ccc1Oc1nc(C)ccc1/C(=N/O)N1CCCC1 | 13%
13 | CCC(CC)N/C(=N\O)c1ccc(Oc2ccc(Cl)cc2)nc1 | 96%
14 | COc1cc(-c2nc(CN3CC[C@H]4CCCC[C@@H]4C3)co2)cc(OC)c1OC | -12%
15 | CN(/C(=N\O)c1ccc(Oc2ccc3oc4ccccc4c3c2)nc1)C1CCCCC1 | 22%
16 | COc1cccc(Oc2ccc(/C(=N/O)NCc3cccs3)cn2)c1 | 2%
17 | Cc1ccc(/C(=N/O)NCC2CC2)c(Oc2cccc3c2CCCC3)n1 | -5%
18 | Cc1ccc(-c2nc(CN(C)c3cccc(C)c3)co2)cc1 | 21%
19 | CCOc1ccccc1-c1nc(CNCc2ccc(C(F)(F)F)cc2)co1 | 6%
20 | Cc1cn(Cc2coc(-c3cccc(F)c3)n2)c(-c2ccccc2)n1 | -9%
21 | C[C@@H]1C(NCc2coc(-c3ccc(O)cc3)n2)C[C@H]2C[C@@H]1C2(C)C (stereo not given in full) | 26%
22 | CN1CCCC1CCN/C(=N\O)c1cccnc1Oc1cccc(C(F)(F)F)c1 (stereo not given) | 3%

Row | Structure (SMILES) | % inhibition
23 | O/N=C(\NCc1ccccc1)c1ccc(Oc2ccc(Cl)cc2)nc1 | 57%
24 | NCCc1cn(Cc2coc(-c3ccc(Cl)cc3Cl)n2)cn1 | 75%
25 | COc1ccc(Oc2nc(C)ccc2/C(=N/O)NCc2cc(F)ccc2F)cc1 | 15%
26 | O/N=C(\NCCN1CCOCC1)c1ccc(Oc2ccc(Cl)cc2)nc1 | -2%
27 | Cc1ccc(Oc2cc(/C(N)=N/O)ccn2)c2c1CCC2 | 16%
28 | O/N=C(\NCc1c(F)cccc1F)c1cccnc1Oc1ccccc1 | 98%
29 | Cc1cccc(Oc2ccc(/C(=N/O)N(C)C3CCCCC3)cn2)c1 | 4%
30 | CCOC(=O)N1CCN(Cc2coc(-c3ccccc3Cl)n2)CC1 | 8%
31 | CC(NCc1coc(-c2cccc3ccccc23)n1)C1CCCCC1 (stereo not given) | 87% and 90%
32 | Cc1ccc(/C(=N/O)N2CCSC2)c(Oc2ccc3oc4ccccc4c3c2)n1 | 14%
33 | CC(C)(C)COc1ncccc1/C(=N/O)NCC1CCCCC1 | -1%
34 | Cc1nccn1/C(=N\O)c1cccnc1Oc1ccccc1 | 10%
35 | CCC(NCc1coc(-c2ccc(OC(F)(F)F)cc2)n1)c1ccccc1 (stereo not given) | -21%
36 | Cc1ccc(Oc2nc(C)ccc2/C(=N/O)N(C)c2ccccc2)c(C)c1 | 41%
37 | CCC(CC)N/C(=N\O)c1ccc(C)nc1Oc1ccc(F)c(Cl)c1 | 100%
38 | CC(NCc1coc(-c2cccs2)n1)C1CCCCC1 (stereo not given) | -3%
39 | Cc1cccc(Oc2ncccc2/C(=N/O)NC2CCC(C)CC2)c1C (stereo not given) | 20%
40 | CC(C)(C)COc1ncccc1/C(=N/O)n1ccnc1 | 30%
41 | Cc1ccccc1-c1nc(CN(C)C(C)c2ccccc2)co1 (stereo not given) | 13%
42 | CC(C)c1ccc(Oc2ncccc2/C(=N/O)NCc2c(F)cccc2F)cc1 | 100%
43 | CC(C)c1ccc(N/C(=N\O)c2ccc(Oc3cccc4ccccc34)nc2)cc1 | 16%
44 | CCC(NCc1coc(-c2cccs2)n1)c1ccccc1 (stereo not given) | -5%

Row | Structure (SMILES) | % inhibition
45 | CC1(C)[C@H]2CC[C@@H](CNCc3coc(-c4ccccc4Cl)n3)[C@@H]1C2 | 35%
46 | COc1cccc(Oc2ccc(/C(=N/O)Nc3ccc(C(C)C)cc3)cn2)c1 | -4%
47 | CC1CCC(N/C(=N\O)c2cccnc2Oc2ccccc2Cl)CC1 (stereo not given) | 99%
48 | O/N=C(/c1cccnc1Oc1ccccc1F)N1CCOCC1 | 13%
49 | O/N=C(\NCc1cccs1)c1cccnc1Oc1ccc2oc3ccccc3c2c1 | 75%
50 | O/N=C(\NCc1ccccc1F)c1ccnc(Oc2ccc(F)c(Cl)c2)c1 | 44%
51 | CN(Cc1ccco1)/C(=N\O)c1cccnc1OCc1ccccc1F | 5%
52 | COc1ccc(Oc2ncccc2/C(=N/O)N2CCC3CCCCC3C2)cc1 (stereo not given) | -2%
53 | CCOc1ccc(-c2nc(CNC3CCCCCC3)co2)cc1 | 20%
54 | CCCC(CCC)NCc1coc(-c2ccccc2OCC)n1 | 98%
55 | N#CCCN(Cc1coc(-c2cccc(F)c2)n1)CC1CCCO1 (stereo not given) | -9%
56 | Cc1ccc(/C(=N/O)N(C)C2CCN(C)CC2)c(Oc2cccnc2)n1 | 9%
57 | O/N=C(/c1cccnc1Oc1ccccc1OCc1ccccc1)N1CCOCC1 | -16%
58 | CCC(NCc1coc(-c2ccc(Cl)cc2Cl)n1)c1ccccc1 (stereo not given) | 5% and 14%
59 | CCOC(=O)c1cn(Cc2coc(-c3ccc(OCC)cc3)n2)nc1C(F)(F)F | -15%
60 | CC(C)COc1ncccc1/C(=N/O)N1CCN(c2ccc(F)cc2)CC1 | 0%
61 | COc1ccc(Oc2nc(C)ccc2/C(=N/O)N2CCCC2C)cc1 (stereo not given) | -10%
62 | Cc1ccc(Oc2ncccc2/C(=N/O)NCc2cccs2)c2c1CCC2 | 99%
63 | COc1cc(-c2nc(CNC(C)c3ccccc3)co2)cc(OC)c1OC (stereo not given) | 0%
64 | COc1ccc(-c2nc(CNCCc3ccccc3OC)co2)cc1 | -4%
65 | Cc1ccc(Oc2ccc(/C(=N/O)Nc3ccccc3)cn2)c(C)c1 | 22%

— ChEMBL document CHEMBL1857833, “Screening and optimization of specific chemical series against human African Trypanosomiasis (HAT)”
